The source of these data is PubChem BioAssay (EPA / NIEHS).

Experiment [1] can be described thus: ATG_CRE_CIS: Attagene CIS-FACTORIAL HepG2 Assay for human cAMP Responsive Element (CRE) binding protein 3 (AID 2282926). To be noted: HepG2 CRE cis-reporter, Attagene multiplexed mRNA; actives raise or lower the signal. A digest of the protocol:
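Readout: fluorescently labelled reporter transcripts resolved by capillary electrophoresis after RT-PCR, taken 24 h post-dosing in transfected HepG2. Endogenous transcription factor activity drives each cis-element reporter; gain or loss of signal fitted relative to DMSO control.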

Experiment [2] concerns the target CCAAT/enhancer-binding protein beta (Homo sapiens) (UniProt P17676). In words: ATG_C_EBP_CIS: Attagene CIS-FACTORIAL HepG2 Assay for human CCAAT/Enhancer Binding Protein (C/EBP) beta (AID 2282927). To be noted: HepG2 Attagene cis-factorial transcription factor reporter; actives raise or lower the signal. A digest of the protocol:
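Following a 24 h incubation with test chemical, transfected HepG2 cells yielded RNA whose reporter transcripts were quantified by RT-PCR and fluorescent capillary electrophoresis, with DMSO serving as baseline for bidirectional fitting.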

Experiment [3] in a line: ATG_CMV_CIS: Attagene CIS-FACTORIAL HepG2 Assay for human CMV (Internal Marker) (AID 2282928).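 Note: endpoint acts as a background internal control marker rather than a target.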 To be noted: HepG2 CMV promoter reporter, transcription factor profiling; actives raise or lower the signal. A digest of the protocol: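 Reporter transcripts from transfected HepG2 cells are isolated after 24 h of chemical dosing, reverse-transcribed and amplified. Fragments labeled with 6-FAM are cut with HpaI and quantified by capillary electrophoresis; DMSO defines baseline.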

The nature of experiment [4]: ATG_DR4_LXR_CIS: Attagene CIS-FACTORIAL HepG2 Assay for human Liver X Receptor (LXR), DR4 submotif (AID 2282929). Conditions: HepG2 Attagene DR4 cis-reporter, mRNA transcription; actives raise or lower the signal. A digest of the protocol: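 HepG2 cells transiently transfected with cis-promoter-driven multiplexed reporter units (DR4 element) were dosed for 24 h. Reporter mRNA was quantified by RT-PCR, fluorescent primer extension, HpaI digestion and capillary electrophoresis; bidirectional fitting versus DMSO baseline.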

In experiment [5] the target is Aryl hydrocarbon receptor (Homo sapiens) (UniProt P35869). In words: ATG_Ahr_CIS: Attagene CIS-FACTORIAL HepG2 Assay for human Aryl Hydrocarbon Receptor (Ahr) (AID 2282930). Conditions: HepG2 AhR cis-factorial reporter transcription; actives raise or lower the signal. The method in brief: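 Values derive from bidirectional fitting against DMSO negative control. Underlying signal: cis-element reporter mRNA in transiently transfected HepG2, harvested 24 h post-dose and measured by RT-PCR plus capillary electrophoresis.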
Sequence of Aryl hydrocarbon receptor (Homo sapiens) (P35869 whole entry, looked up): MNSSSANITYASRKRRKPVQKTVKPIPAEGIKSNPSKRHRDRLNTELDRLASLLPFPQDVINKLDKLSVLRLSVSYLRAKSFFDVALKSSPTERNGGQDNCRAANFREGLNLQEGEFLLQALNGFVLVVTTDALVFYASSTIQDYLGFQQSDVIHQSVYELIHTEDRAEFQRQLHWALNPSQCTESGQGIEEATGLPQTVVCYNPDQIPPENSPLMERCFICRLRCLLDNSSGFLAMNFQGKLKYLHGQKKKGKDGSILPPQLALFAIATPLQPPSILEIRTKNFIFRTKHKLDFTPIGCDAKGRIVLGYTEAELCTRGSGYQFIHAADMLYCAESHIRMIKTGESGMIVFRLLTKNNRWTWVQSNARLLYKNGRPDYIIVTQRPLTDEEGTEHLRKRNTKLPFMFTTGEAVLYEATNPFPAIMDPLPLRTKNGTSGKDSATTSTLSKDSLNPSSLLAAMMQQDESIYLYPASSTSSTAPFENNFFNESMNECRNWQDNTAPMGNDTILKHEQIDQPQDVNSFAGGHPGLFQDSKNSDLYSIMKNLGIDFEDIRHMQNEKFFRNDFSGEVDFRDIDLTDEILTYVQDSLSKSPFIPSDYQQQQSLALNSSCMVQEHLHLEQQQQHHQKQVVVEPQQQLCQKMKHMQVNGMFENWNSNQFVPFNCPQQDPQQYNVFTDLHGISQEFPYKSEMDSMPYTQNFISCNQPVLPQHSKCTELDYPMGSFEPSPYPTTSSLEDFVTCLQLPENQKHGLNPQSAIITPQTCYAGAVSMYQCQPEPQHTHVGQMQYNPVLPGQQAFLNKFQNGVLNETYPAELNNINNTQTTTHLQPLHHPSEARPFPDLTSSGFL

The nature of experiment [6]: ATG_AP_1_CIS: Attagene CIS-FACTORIAL HepG2 Assay for human Activator Protein 1 (AP-1) (AID 2282931). Conditions: HepG2 Attagene cis-factorial AP-1 reporter mRNA; actives raise or lower the signal. A digest of the protocol: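 HepG2 cells transiently transfected with cis-element-driven multiplex reporter units; 24 h compound exposure. Reporter mRNA quantified by RT-PCR, FAM-labelled fragments resolved by capillary electrophoresis; bidirectional fit versus DMSO baseline.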

Experiment [7] can be described thus: ATG_AP_2_CIS: Attagene CIS-FACTORIAL HepG2 Assay for human Activator Protein 2 (AP-2) (AID 2282932). Conditions: HepG2 AP-2 cis-reporter, Attagene transcription factor profiling; actives raise or lower the signal. The method in brief: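 Assay in transfected HepG2 with promoter-regulated reporters, 24 h incubation after dosing. Signal is reporter mRNA fluorescence (RT-PCR, capillary electrophoresis), analysed for both increases and decreases relative to DMSO controls.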

Experiment [8] can be described thus: ATG_BRE_CIS: Attagene CIS-FACTORIAL HepG2 Assay for human Bone Morphogenetic Protein (BMP) Response Element (BRE) (AID 2282933). To be noted: HepG2 BMP response element reporter, Attagene transcription factor profiling; actives raise or lower the signal. The method in brief:
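Endogenous transcription factor activity at a BMP response element was monitored in transfected HepG2 cells 24 h after dosing. Fluorescent RT-PCR products were resolved by capillary electrophoresis, and activity was fitted in both directions versus DMSO.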

For experiment [9], the target named is Retinoic acid receptor alpha (Homo sapiens) (UniProt P10276). In words: ATG_DR5_RAR_CIS: Attagene CIS-FACTORIAL HepG2 Assay for human Retinoic Acid Receptor Alpha (RARE), DR5 submotif (AID 2282934).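 For AC50: reporter responds to endogenous RAR alpha beta and gamma in HepG2 not RARA alone.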 Conditions: HepG2 Attagene cis-factorial RARE DR5 reporter, mRNA; actives raise or lower the signal. The method in brief:
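Endpoint fitted in both directions relative to DMSO as negative control. It reflects DR5 cis-element reporter mRNA induction in transiently transfected HepG2 cells, measured 24 h after dosing through RT-PCR and fluorescent capillary electrophoresis.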

A short description of experiment [10]: ATG_E_Box_CIS: Attagene CIS-FACTORIAL HepG2 Assay for human Enhancer Box (E-box) (AID 2282936). Conditions: HepG2 E-box cis-reporter transcription, actives raise or lower the signal. The method in brief: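 Measured 24 h post-dosing in HepG2 cells transfected with multiple cis-regulated reporter units, signal being reporter mRNA induction detected by fluorescent RT-PCR with capillary electrophoresis; gain or loss fitted against DMSO.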

Experiment [11] in a line: ATG_M_61_CIS: Attagene CIS-FACTORIAL HepG2 Assay for M61 Transcription Factor (Internal Marker) (AID 2282937). To be noted: HepG2 Attagene CIS-FACTORIAL M61 internal marker reporter; actives raise or lower the signal. The method in brief:
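HepG2 cells transiently transfected with cis-element-driven multiple reporter transcription units, dosed for 24 h. Reporter mRNA measured by RT-PCR, 6-FAM primer-extension labelling, HpaI digestion and capillary electrophoresis; bidirectional fit versus DMSO baseline.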

A short description of experiment [12]: ATG_EGR_CIS: Attagene CIS-FACTORIAL HepG2 Assay for human Early Growth Response 1 (EGR1) (AID 2282938). To be noted: HepG2 Attagene CIS-FACTORIAL EGR reporter mRNA; actives raise or lower the signal. The method in brief:
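HepG2 cells transiently transfected with cis-promoter-driven multiplexed reporter transcription units; reporter mRNA measured 24 h after compound dosing by RT-PCR, 6-FAM primer extension, HpaI digestion and capillary electrophoresis. Bidirectional fit versus DMSO baseline.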

Experiment [13] in a line: ATG_Ets_CIS: Attagene CIS-FACTORIAL HepG2 Assay for human Erythroblast Transformation Specific (ETS) (AID 2282941). To be noted: HepG2 ETS cis-reporter transcription, actives raise or lower the signal. The method in brief:
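Bidirectional fit versus DMSO of reporter mRNA signal, detected by RT-PCR and capillary electrophoresis in HepG2 cells transiently transfected with cis-element reporters and dosed 24 h.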

Experiment [14] addresses Hepatocyte nuclear factor 3-beta (Homo sapiens) (UniProt Q9Y261). Description: ATG_FoxA2_CIS: Attagene CIS-FACTORIAL HepG2 Assay for human Forkhead box A2 (FOXA2) (AID 2282942). To be noted: HepG2 cis-reporter transcription factor activity, 24 h; actives raise or lower the signal. A digest of the protocol: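 HepG2 cells transiently transfected with multiple cis-regulated reporter transcription units, dosed for 24 h. Reporter mRNA measured by RT-PCR, 6-FAM labelling, HpaI digestion and capillary electrophoresis; bidirectional fitting against DMSO baseline.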

Experiment [15] is described as follows: ATG_FoxO_CIS: Attagene CIS-FACTORIAL HepG2 Assay for human Forkhead box O (FoxO) (AID 2282943). To be noted: HepG2 Attagene cis-reporter, FoxO element, mRNA; actives raise or lower the signal. The method in brief:
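Values reflect reporter mRNA induction or loss in HepG2 cells 24 h post-dosing, fitted bidirectionally with DMSO as negative control and baseline. Detection used RT-PCR and fluorescence capillary electrophoresis.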

Experiment [16] in a line: ATG_GATA_CIS: Attagene CIS-FACTORIAL HepG2 Assay for human GATA Binding Protein (AID 2282944). To be noted: HepG2 GATA cis-element reporter, Attagene multiplex mRNA; actives raise or lower the signal. A digest of the protocol: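 Endogenous transcription factor activity was captured through cis-promoter-driven reporters in transfected HepG2 cells. After 24 h exposure, reporter transcripts were quantified by RT-PCR with fluorescent capillary electrophoresis, and responses fitted both directions against DMSO.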

Experiment [17] in a line: ATG_GLI_CIS: Attagene CIS-FACTORIAL HepG2 Assay for human Zinc Finger Protein GLI1 (AID 2282945). Conditions: HepG2, Attagene cis-factorial reporter mRNA, GLI element; actives raise or lower the signal. The method in brief: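 HepG2 cells transiently transfected with cis-promoter multiplexed reporter units report endogenous transcription factor activity. After 24 h chemical exposure, reporter mRNA was quantified by RT-PCR, 6-FAM labelling, HpaI digestion and capillary electrophoresis, with bidirectional fitting against DMSO.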

The target in experiment [18] is Transcription factor E2F1 (Homo sapiens) (UniProt Q01094). In words: ATG_E2F_CIS: Attagene CIS-FACTORIAL HepG2 Assay for human E2F Transcription Factor 1 (AID 2282935). Conditions: HepG2 Attagene cis-reporter, E2F reporter RNA transcripts; actives raise or lower the signal. A digest of the protocol:
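In this cis-factorial format, endogenous factor activity drives transfected reporters in HepG2; transcripts collected at 24 h are quantified by fluorescence after RT-PCR and capillary separation.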

Experiment [19] can be described thus: ATG_M_19_CIS: Attagene CIS-FACTORIAL HepG2 Assay for M19 Transcription Factor (Internal Marker) (AID 2282939). To be noted: HepG2 Attagene CIS-FACTORIAL M19 internal marker reporter; actives raise or lower the signal. A digest of the protocol: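 Background-control endpoint from a multiplexed HepG2 reporter panel. Cells carrying cis-regulated reporter constructs are treated 24 h, then reporter transcripts are amplified, fluorescently labelled and sized by capillary electrophoresis. DMSO defines baseline.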

Experiment [20] is described as follows: ATG_ERE_CIS: Attagene CIS-FACTORIAL HepG2 Assay for Estrogen Response Element (ERE) (AID 2282940). Conditions: HepG2 ERE cis-reporter, Attagene RNA transcript; actives raise or lower the signal. A digest of the protocol:
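Cells used were human hepatoma HepG2, transfected with multiple reporter transcription units under cis-regulatory promoters. Reporter mRNA, read 24 h post-dosing via fluorescent RT-PCR products on capillary electrophoresis, was fitted bidirectionally relative to DMSO.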

The source made the active and inactive calls. Rule for the calls: active = hit-call score of the fitted dose curve at least 0.9, where 1 is the maximum; inactive = score below 0.9.

Sequence of CCAAT/enhancer-binding protein beta (Homo sapiens) (P17676 whole entry, looked up): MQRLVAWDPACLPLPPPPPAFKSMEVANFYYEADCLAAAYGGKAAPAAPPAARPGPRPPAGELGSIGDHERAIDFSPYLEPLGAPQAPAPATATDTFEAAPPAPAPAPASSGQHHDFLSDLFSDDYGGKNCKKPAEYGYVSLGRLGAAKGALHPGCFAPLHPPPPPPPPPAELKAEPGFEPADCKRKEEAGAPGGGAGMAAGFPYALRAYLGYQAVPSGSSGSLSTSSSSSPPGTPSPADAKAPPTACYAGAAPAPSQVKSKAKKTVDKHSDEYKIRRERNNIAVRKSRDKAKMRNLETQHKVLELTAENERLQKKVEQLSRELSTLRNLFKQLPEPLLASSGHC
Sequence of Hepatocyte nuclear factor 3-beta (Homo sapiens) (Q9Y261 whole entry, looked up): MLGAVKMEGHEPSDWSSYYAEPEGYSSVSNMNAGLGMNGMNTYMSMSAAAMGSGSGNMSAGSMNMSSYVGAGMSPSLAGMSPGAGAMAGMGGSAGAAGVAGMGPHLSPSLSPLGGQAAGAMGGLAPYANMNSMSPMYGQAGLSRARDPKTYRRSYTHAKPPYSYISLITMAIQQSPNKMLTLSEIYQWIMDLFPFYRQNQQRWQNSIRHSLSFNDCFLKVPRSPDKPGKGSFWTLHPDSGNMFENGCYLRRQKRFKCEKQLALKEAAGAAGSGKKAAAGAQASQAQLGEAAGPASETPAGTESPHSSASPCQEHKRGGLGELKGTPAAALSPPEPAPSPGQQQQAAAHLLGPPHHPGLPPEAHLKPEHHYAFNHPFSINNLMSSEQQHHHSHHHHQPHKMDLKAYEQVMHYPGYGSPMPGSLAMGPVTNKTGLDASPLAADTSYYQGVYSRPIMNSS
Sequence of Retinoic acid receptor alpha (Homo sapiens) (P10276 whole entry, looked up): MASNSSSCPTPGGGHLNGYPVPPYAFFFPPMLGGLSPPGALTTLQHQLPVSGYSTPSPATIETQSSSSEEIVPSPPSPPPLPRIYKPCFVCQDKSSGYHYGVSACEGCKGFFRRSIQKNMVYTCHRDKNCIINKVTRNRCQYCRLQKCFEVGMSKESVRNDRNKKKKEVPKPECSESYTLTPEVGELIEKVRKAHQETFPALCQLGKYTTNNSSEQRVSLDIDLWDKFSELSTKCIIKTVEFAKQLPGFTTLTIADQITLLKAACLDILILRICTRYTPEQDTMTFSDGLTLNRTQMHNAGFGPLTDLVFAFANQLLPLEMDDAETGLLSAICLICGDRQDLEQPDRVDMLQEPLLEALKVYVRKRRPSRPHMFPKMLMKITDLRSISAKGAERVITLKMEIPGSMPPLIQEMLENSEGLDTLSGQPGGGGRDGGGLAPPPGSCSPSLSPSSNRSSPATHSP
Sequence of Transcription factor E2F1 (Homo sapiens) (Q01094 whole entry, looked up): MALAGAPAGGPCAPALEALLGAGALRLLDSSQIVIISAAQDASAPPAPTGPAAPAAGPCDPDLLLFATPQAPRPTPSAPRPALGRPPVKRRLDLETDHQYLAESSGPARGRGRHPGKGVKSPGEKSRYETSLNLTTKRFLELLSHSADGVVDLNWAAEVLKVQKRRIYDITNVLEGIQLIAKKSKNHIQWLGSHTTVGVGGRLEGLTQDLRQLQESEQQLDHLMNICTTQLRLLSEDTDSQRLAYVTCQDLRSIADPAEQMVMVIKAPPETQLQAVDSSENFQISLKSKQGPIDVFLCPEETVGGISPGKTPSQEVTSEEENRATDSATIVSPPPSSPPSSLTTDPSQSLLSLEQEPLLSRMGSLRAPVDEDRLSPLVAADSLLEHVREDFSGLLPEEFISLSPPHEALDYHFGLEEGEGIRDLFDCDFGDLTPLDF

With `CCCCC(CC)COC(=O)c1ccc(C(=O)OCC(CC)CCCC)c(C(=O)OCC(CC)CCCC)c1` (stereo unspecified), the compound was called inactive in [1], in [2], in [3], in experiment [4], in experiment [5] and in experiment [6]. The compound was called inactive in experiment [7], in [8], in [9], in experiment [10], in experiment [11] and in experiment [12]. Also, the outcome in experiment [13], in experiment [14], in [15], in experiment [16] and in experiment [17] was inactive.

Consider `CN(C)c1ccc(C(=O)c2ccc(N(C)C)cc2)cc1`, for which the compound was classed as inactive in experiment [1], in [2], in [3], in experiment [4], in experiment [6] and in [7]. Besides, the outcome in experiment [8], in [9], in [10], in experiment [11], in experiment [12] and in experiment [13] was inactive. Besides, the result in experiment [14], in experiment [15], in experiment [16] and in experiment [17] was inactive. For the same compound, the AC50 (as a rule, the concentration giving half of the maximal activity seen) in experiment [5] was 65.5 µM (active).

`ClC1=C(Cl)[C@]2(Cl)[C@H]3[C@H]([C@@H]4C=C[C@H]3C4)[C@@]1(Cl)C2(Cl)Cl`: the compound was classed as inactive in experiment [1], in [2], in [5], in [7], in [8] and in [18]. Further, the result in [10], in experiment [11], in experiment [19], in experiment [13], in experiment [14] and in experiment [15] was inactive. For the same compound, the compound was called inactive in experiment [16] and in experiment [17]. Moreover, the AC50 in experiment [3] was 45.6 µM (active); in [4] it was 25.9 µM (active); in experiment [6], 46.9 µM (active); in experiment [12] it was 33.4 µM (active); in experiment [20], 16.1 µM (active).

In the case of `COC(=O)Nc1nc2ccccc2[nH]1`, the result in experiment [1], in experiment [2], in experiment [3], in [4], in experiment [6] and in experiment [7] was inactive. The result in [8], in [9], in [18], in experiment [10], in experiment [11] and in experiment [12] was inactive. In addition, the result in experiment [13], in [14], in [15] and in experiment [16] was inactive. The AC50 in [5] is 13.3 µM (active).

For `CCOC(=O)[C@]1(c2ccccc2)Oc2ccccc2[C@@H]1N`, the AC50 in experiment [1] was 20.3 µM (active); in [2] it was 33 µM (active); in [3], 33 µM (active); in experiment [4], 52.4 µM (active); in experiment [6], 40 µM (active); in [7], 55.1 µM (active). For the same compound, the AC50 in [8] is 22.5 µM (active); in experiment [9] it was 13.6 µM (active); in experiment [12] it was 33 µM (active); in experiment [15], 49.5 µM (active). Moreover, the compound was classed as inactive in experiment [5], in experiment [10], in [11], in experiment [13], in experiment [14] and in experiment [16].

In the case of `Oc1ccccc1Cl`, the compound was classed as inactive in experiment [1], in experiment [2], in [3], in [4], in experiment [5] and in [6]. Moreover, the outcome in experiment [7], in experiment [8], in experiment [18], in experiment [10], in experiment [11] and in [12] was inactive. Also, the result in experiment [19], in experiment [13], in [14], in [15] and in experiment [16] was inactive.

For `CC(C)(C)OOC(=O)c1ccccc1`, the compound was called inactive in experiment [1], in [2], in experiment [4], in experiment [5], in experiment [7] and in [8]. In addition, the compound was classed as inactive in experiment [9], in experiment [10], in experiment [11], in [12], in [13] and in experiment [14]. The compound was called inactive in experiment [16] and in [17]. The AC50 in [3] is 74.8 µM (active); in experiment [6], 130 µM (active); in [18], 158 µM (active); in experiment [15] it was 156 µM (active).
